In PubChem BioAssay (NCATS):
Results filed as inconclusive are left out. Calls of active or inactive are those of the source. Unless noted, calls come from the whole dose curve; as a rule, active = well fitted curve in either direction with a large enough effect (not every such curve was filed as active); inconclusive = small, poorly fitted or top-dose-only effect, or another doubt; inactive = flat fitted curve, though single readings scatter.

Experiments:
[1] = system: HIV-1 nucleocapsid protein NCp7 (binding to TG oligonucleotide); test: HIV Nucleocapsid (AID 346; call rule not given here;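 note: potency is the fitted concentration of half-maximal effect; potency is for inhibitors that block NC binding and lower polarization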); conditions: HIV-1 NC / fluorescein-TGTGTGTG probe, fluorescence polarization
Procedure, shortened: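 Fluorescence polarization binding of 100 nM HIV-1 NC to 10 nM fluorescein-labelled TG4xF oligonucleotide. Buffer was Hepes pH 7.5 with 250mM NaCl, 1uM ZnCl2, TCEP and 2-mercaptoethanol. Compounds were incubated 1 hr at room temperature before the read.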

[2] = target: Lysosomal acid glucosylceramidase (Homo sapiens) (UniProt P04062); test: Glucocerebrosidase-p2 (AID 348; in the data active = potency below about 10 µM; note: potency is the fitted concentration of half-maximal effect); conditions: purified GBA, blue fluorogenic substrate, 40 min
Sequence of Lysosomal acid glucosylceramidase (Homo sapiens) (P04062 whole entry, looked up): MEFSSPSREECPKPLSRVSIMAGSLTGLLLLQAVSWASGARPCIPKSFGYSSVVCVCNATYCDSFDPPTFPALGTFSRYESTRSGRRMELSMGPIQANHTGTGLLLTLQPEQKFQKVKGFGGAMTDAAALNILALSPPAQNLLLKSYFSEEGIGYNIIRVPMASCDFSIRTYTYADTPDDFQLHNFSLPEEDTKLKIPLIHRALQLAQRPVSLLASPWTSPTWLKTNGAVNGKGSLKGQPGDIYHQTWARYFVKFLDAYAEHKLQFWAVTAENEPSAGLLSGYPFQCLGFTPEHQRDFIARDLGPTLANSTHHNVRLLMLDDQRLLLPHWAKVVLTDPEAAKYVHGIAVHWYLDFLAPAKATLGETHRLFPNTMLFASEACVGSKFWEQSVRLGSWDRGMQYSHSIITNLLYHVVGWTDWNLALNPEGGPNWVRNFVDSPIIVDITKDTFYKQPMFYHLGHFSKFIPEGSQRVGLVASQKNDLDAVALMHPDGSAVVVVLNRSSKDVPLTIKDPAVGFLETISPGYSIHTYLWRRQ
Procedure, shortened: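 Normal human glucocerebrosidase (0.2 nM) with blue fluorogenic substrate (80 uM final) in citrate/phosphate pH 5.9 with 10mM sodium taurocholate, 0.01% tween-20; 40 min RT, NaOH/glycine stop; fluorescence Ex 365/Em 440; AC50 from a titration from 0.6 nM upwards.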

[3] = AP1 Signaling Pathway (AID 357);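 note: ME-180 reporter cells stimulated with EGF at its EC50 level; % is set by controls: 0 for no effect and ±100 for the full control effect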
Procedure, shortened: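 In this screen, ME-180 cells in Opti-MEM with 0.5% dialyzed FBS received EC50 EGF and compound titrations for 5 h. AP-1 reporter beta-lactamase was detected via CCF4 ratio, giving AC50 for positive and negative modulators.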

[4] = target: Cytochrome P450 1A2 (Homo sapiens) (UniProt P05177); test: p450-cyp1a2 (AID 410; calls by dose curve;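 note: -100% = full effect of reference inhibitor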)
Sequence of Cytochrome P450 1A2 (Homo sapiens) (P05177 whole entry, looked up): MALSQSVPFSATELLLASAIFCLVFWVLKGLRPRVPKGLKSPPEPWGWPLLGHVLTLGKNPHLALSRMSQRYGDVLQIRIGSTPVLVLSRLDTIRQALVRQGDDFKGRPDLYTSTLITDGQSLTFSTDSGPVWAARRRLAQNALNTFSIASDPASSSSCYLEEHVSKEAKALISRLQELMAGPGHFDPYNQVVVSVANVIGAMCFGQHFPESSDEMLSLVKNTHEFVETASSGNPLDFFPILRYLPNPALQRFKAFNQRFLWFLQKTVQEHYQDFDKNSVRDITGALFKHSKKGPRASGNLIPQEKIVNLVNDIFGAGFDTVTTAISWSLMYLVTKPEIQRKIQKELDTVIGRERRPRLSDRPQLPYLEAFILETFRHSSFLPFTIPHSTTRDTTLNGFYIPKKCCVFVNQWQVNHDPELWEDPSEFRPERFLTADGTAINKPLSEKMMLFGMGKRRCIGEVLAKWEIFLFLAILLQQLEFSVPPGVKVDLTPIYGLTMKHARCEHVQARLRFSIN
Procedure, shortened: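 Read-out is luminescence from luciferin produced by CYP1A2 demethylation of Luciferin-ME (100uM, at Km). Detection reagent stopped the 60 min NADPH-dependent reaction; signals were normalized to 57 uM furafylline.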

[5] = Stat Signaling Pathway (AID 446);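 note: ME-180 cervical cancer cells given 40 pM IL-6 alongside compound; SIE-controlled beta-lactamase reporter measured as 460/530 nm FRET emission ratio; % is set by controls: 0 for no effect and ±100 for the full control effect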
Procedure, shortened: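 Overnight-plated ME-180 cells bearing a STAT Inducible Element beta-lactamase reporter; 5 h co-exposure to compound and 40 pM IL-6; values normalized to 300 pM IL-6 and 125 nM JAK inhibitor controls.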

[6] = target: Glucocorticoid receptor (Homo sapiens) (UniProt P04150); test: GR-EFC Redistribution (AID 451; calls by dose curve; note: potency is the fitted concentration of half-maximal effect); conditions: CHO-K1 GR-EFC translocation, beta-gal luminescence, 2 h
Sequence of Glucocorticoid receptor (Homo sapiens) (P04150 whole entry, looked up, the tested form may be a part): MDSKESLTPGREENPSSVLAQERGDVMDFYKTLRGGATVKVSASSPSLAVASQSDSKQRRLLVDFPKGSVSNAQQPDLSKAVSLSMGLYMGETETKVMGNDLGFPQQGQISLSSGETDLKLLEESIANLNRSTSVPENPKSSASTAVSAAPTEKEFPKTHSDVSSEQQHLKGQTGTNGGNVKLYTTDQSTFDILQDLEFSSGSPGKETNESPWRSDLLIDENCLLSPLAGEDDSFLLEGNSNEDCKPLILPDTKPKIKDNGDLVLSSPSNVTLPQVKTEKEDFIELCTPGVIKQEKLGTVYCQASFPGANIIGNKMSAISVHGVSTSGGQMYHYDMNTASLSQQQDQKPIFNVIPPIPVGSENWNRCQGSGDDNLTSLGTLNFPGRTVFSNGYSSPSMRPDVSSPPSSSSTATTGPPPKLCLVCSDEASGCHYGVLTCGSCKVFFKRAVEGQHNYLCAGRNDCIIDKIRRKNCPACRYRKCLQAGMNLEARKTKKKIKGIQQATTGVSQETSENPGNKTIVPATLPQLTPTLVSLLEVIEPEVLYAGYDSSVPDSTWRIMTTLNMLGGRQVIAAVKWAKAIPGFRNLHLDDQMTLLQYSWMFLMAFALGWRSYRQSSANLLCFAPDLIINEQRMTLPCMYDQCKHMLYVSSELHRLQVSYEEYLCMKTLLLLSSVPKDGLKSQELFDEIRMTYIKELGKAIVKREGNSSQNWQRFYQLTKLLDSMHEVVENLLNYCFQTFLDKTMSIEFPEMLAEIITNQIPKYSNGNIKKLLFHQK
Procedure, shortened: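 Translocation of GR-ED fusion to nuclear EA restores b-gal, read by luminescence after 1 h room-temperature detection. Engineered CHO-K1 biosensor cells, 1,000/well, exposed 2 h at 37 C to titrations up to 46 uM final.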

[7] = target: Mitogen-activated protein kinase 10 (Mus musculus) (UniProt Q61831); test: JNK3 AlphaScreen Assay (AID 530);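 note: kinase came from lysate of stimulated human HepG2 cells; signal reports phosphorylation of biotinylated GST-cJun 1-79 at Ser73 with 10 µM ATP; % is set by controls: 0 for no effect and ±100 for the full control effect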
Procedure, shortened: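 Kinase buffer: 20 mM Tris-HCl pH 7.6, 10 mM MgCl2, 1 mM DTT, 0.1 mM Na3VO4, 0.01% Tween-20; ATP 10 uM. Substrate biotin-GST-cJun(1-79), enzyme from activated HepG2 lysates. Detection by Ser73 phospho-antibody AlphaScreen.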

[8] = target: 3',5'-cyclic-AMP phosphodiesterase 4B (Homo sapiens) (UniProt Q07343); test: qHTS Assay for Inhibitors of PDE-IV (AID 607; active = well fitted activation curve with a large enough effect in the main read-out, with a control signal flat, not every such curve was filed as active; note: % of control where 0% means no effect)
Sequence of 3',5'-cyclic-AMP phosphodiesterase 4B (Homo sapiens) (Q07343 whole entry, looked up): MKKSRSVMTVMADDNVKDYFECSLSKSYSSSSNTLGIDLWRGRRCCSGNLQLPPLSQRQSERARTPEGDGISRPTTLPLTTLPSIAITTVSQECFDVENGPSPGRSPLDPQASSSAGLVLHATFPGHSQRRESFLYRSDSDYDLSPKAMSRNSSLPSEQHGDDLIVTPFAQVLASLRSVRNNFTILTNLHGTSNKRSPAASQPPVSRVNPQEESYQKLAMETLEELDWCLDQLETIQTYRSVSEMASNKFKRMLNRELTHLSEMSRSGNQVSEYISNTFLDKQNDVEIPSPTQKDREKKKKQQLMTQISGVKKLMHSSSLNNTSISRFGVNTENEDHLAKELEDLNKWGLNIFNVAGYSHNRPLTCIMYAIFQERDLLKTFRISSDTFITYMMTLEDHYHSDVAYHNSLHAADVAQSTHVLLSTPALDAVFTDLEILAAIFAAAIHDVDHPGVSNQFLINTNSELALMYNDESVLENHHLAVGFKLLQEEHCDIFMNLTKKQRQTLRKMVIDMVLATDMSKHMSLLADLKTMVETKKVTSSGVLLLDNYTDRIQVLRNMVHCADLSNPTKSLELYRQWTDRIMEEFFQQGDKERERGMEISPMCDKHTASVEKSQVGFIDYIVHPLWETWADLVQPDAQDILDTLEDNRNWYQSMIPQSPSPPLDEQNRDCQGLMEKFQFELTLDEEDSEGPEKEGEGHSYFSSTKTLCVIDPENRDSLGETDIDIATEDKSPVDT
Procedure, shortened: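 Live HEK293 cells with a modified cyclic nucleotide-gated (CNG) channel report intracellular cAMP via membrane-potential dye fluorescence (ex 535/em 590 nm). Endogenous PDE-IV was targeted. Compounds were tested at up to 22.9 uM final; RO 20-1724 100 uM served as control.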

[9] = target: Cytochrome P450 3A4 (Homo sapiens) (UniProt P08684); test: qHTS Assay for Inhibitors and Substrates of Cytochrome P450 3A4 (AID 884; active = well fitted inhibition curve with a large enough effect; note: % is set by controls: 0 for no effect and ±100 for the full control effect; nearly all actives have a fitted effect of over 50% in size)
Sequence of Cytochrome P450 3A4 (Homo sapiens) (P08684 whole entry, looked up): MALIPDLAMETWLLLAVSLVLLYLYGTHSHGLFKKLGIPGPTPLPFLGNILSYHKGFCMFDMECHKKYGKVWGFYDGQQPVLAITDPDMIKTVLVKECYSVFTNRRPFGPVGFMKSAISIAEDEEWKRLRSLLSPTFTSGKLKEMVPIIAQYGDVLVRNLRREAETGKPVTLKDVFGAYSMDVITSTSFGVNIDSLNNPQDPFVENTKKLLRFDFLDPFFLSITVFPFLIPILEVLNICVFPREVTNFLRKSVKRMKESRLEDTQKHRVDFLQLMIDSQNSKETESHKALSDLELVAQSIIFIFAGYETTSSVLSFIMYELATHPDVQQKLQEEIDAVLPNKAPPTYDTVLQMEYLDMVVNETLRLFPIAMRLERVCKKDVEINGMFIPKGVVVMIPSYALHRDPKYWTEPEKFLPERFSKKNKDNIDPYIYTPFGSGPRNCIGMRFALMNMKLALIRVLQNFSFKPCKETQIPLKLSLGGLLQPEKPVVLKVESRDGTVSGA
Procedure, shortened: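 Luminescent readout of luciferin produced by CYP3A4 (20 nM) dealkylation of Luciferin-PPXE, 25 uM (its KM). NADPH-driven reaction ran 60 min at RT after 10 min compound preincubation; data scaled to 57 uM ketoconazole as 100% inhibition.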

[10] = target: Cytochrome P450 2D6 (Homo sapiens) (UniProt P10635); test: qHTS Assay for Inhibitors and Substrates of Cytochrome P450 2D6 (AID 891; active = well fitted inhibition curve with a large enough effect; note: nearly all actives have a fitted effect of over 60% in size; note: potency is the fitted concentration of half-maximal effect)
Sequence of Cytochrome P450 2D6 (Homo sapiens) (P10635 whole entry, looked up): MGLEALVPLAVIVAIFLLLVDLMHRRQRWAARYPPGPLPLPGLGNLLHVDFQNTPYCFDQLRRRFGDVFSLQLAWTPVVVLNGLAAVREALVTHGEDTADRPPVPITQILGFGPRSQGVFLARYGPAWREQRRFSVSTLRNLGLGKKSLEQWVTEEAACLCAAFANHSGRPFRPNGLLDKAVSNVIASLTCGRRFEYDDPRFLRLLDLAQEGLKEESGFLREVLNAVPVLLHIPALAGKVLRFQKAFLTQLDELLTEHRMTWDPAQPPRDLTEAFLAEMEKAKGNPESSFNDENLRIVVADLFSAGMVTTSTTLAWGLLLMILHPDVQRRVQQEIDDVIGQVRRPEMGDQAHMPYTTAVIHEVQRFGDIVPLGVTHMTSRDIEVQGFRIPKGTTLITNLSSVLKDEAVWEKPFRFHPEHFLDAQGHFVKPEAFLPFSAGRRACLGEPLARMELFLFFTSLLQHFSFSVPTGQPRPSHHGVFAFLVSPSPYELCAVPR
Procedure, shortened: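 Luminescent read-out of luciferin formed by 5 nM human CYP2D6 demethylating 30 uM Luciferin-ME EGE (Km level) over 60 min at room temperature after NADPH regeneration addition. Data normalized to full inhibition by 1.43 uM quinidine.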

[11] = target: Cytochrome P450 2C19 (Homo sapiens) (UniProt P33261); test: qHTS Assay for Inhibitors and Substrates of Cytochrome P450 2C19 (AID 899; active = well fitted inhibition curve with a large enough effect; note: % is set by controls: 0 for no effect and ±100 for the full control effect; nearly all actives have a fitted effect of over 60% in size)
Sequence of Cytochrome P450 2C19 (Homo sapiens) (P33261 whole entry, looked up): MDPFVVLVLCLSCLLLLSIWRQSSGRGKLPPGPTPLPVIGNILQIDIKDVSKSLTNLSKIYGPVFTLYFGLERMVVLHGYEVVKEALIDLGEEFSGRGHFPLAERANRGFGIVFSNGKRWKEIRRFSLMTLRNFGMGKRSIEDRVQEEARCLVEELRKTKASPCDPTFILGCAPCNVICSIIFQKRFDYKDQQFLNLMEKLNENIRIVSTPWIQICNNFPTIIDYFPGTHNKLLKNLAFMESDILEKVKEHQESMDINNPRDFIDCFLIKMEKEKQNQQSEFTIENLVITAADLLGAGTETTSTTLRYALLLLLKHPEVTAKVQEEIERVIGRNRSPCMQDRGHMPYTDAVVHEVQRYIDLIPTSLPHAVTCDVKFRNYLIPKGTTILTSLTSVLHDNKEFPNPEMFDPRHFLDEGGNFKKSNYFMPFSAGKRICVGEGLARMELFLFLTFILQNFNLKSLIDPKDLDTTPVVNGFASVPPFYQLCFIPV
Procedure, shortened: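 5nM enzyme + 10uM Luciferin-H EGE (=KM), 50mM KPO4; cpd pin-transferred, 10 min 37C; NADPH regen, 60 min 37C; stopped w/ luciferin detection reagent, 20 min; luminescence. Normalized to 57uM ketoconazole (AC100).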

[12] = qHTS Assay for Lipid Storage Modulators (AID 1519; calls by dose curve); conditions: Drosophila S3 cells, BODIPY lipid droplet/cell ratio, laser cytometry, cells loaded with oleic acid; for activity change, negative = inhibition: at 57.5 µM (top of the series)
Procedure, shortened: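 Cells seeded at 5,000 per well were treated with compounds over a concentration series and loaded with oleic acid (400 uM, as added). Lipid droplet fluorescence (488 nm excitation, 500-530 nm channel) was read by laser-scanning cytometry and normalized to 20 uM Triacsin C.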

[13] = Primary qHTS for small molecule stabilizers of the endoplasmic reticulum resident proteome: Secreted ER Calcium Modulated Protein (SERCaMP) assay (AID 1508630; active = well fitted inhibition curve with a large enough effect; note: % is set by controls: 0 for no effect and ±100 for the full control effect)
Procedure, shortened: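 The SH-SY5Y reporter protocol was run at 3 concentrations up to 38.3 uM (primary) or 11 concentrations (follow-up): 16 h compound, 100 nM thapsigargin for 4 h, then extracellular luciferase luminescence.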

[14] = NFAT Signaling Pathway (AID 444); conditions: Jurkat NFAT-bla M1, carbachol, beta-lactamase ratio, 5 h; at 7.69 µM (top of the series)
Procedure, shortened: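 Read-out: CCF4 FRET ratio (460 nm/530 nm) after 1 h RT dye loading, used for %activity and AC50 from titration series. Cells: Jurkat NFAT-β-lactamase/M1 line, treated with compound plus 1 uM carbachol for 5 h, 37 °C.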

[15] = qHTS Assay for Identification of Small Molecule Agonists for Hypoxia Response Element Signaling Pathway (AID 914; active = well fitted activation curve with a large enough effect in the signal ratio, with a control signal flat, not every such curve was filed as active; the % refers to the signal ratio; note: % of control where 0% means no effect); conditions: ME-180 (cervical carcinoma) HRE-bla reporter, beta-lactamase ratio, CoCl2, 17 h; activation: stronger effect = higher value
Procedure, shortened: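 Compounds in a titration series were added to ME-180 reporter cells alongside an EC50 level of CoCl2. After 17 hours, beta-lactamase activity was read as the 460nm/530nm emission ratio of CCF4, giving AC50 values.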

[16] = measured here: cell count channel max response
[17] = measured here: lipid channel max response

CC(C)NC(=O)N1CC[C@@]2(CCCNC2)C1
Potency [1]: > 20 µM (inactive) | Potency [2]: > 11.4 µM (inactive) | outcome [3]: inactive | Potency [4]: inactive | outcome [5]: inactive | Potency [6]: > 46 µM (inactive) | outcome [7]: inactive | Potency [8]: inactive | Potency [9]: inactive | Potency [10]: inactive | Potency [11]: inactive | activity change, negative = inhibition [12]: 0.953% (inactive) | max response [12, 16]: 13.7% | max response [12, 17]: 18.1% | outcome [13]: inactive

c1ccc(N2CC3(CCNCC3)C2)nc1
Potency [2]: > 11.4 µM (inactive) | outcome [3]: inactive | outcome [5]: inactive | Potency [6]: > 46 µM (inactive) | outcome [7]: inactive | Potency [8]: inactive | activity change, negative = inhibition [12]: -0.659% (inactive) | max response [12, 16]: 12.4% | max response [12, 17]: 14.7% | outcome [13]: inactive

CC(C)CN1CCC2(CC1)CCN(C(=O)Oc1ccccc1)CC2
Potency [2]: > 11.4 µM (inactive) | outcome [3]: inactive | Potency [4]: inactive | outcome [5]: inactive | Potency [6]: > 46 µM (inactive) | outcome [7]: inactive | Potency [8]: inactive | activity change, negative = inhibition [12]: 3.6% (inactive) | max response [12, 16]: -4.31% | max response [12, 17]: 1.23% | outcome [13]: inactive

O=C(Nc1cccc(F)c1)N1CC2(CCNCC2)C1
Potency [1]: > 20 µM (inactive) | Potency [2]: > 11.4 µM (inactive) | outcome [3]: inactive | Potency [4]: inactive | outcome [5]: inactive | Potency [6]: > 46 µM (inactive) | outcome [7]: inactive | Potency [8]: inactive | activity change, negative = inhibition [12]: 3.38% (inactive) | max response [12, 16]: 6.28% | max response [12, 17]: 12.8% | outcome [13]: inactive

c1csc(CN2CC[C@@]3(CCCNC3)C2)n1
Potency [1]: > 20 µM (inactive) | Potency [2]: > 11.4 µM (inactive) | outcome [3]: inactive | Potency [4]: inactive | activity change, negative = inhibition [14]: -10% (inactive) | outcome [5]: inactive | Potency [6]: > 46 µM (inactive) | outcome [7]: inactive | Potency [8]: inactive | activation [15]: 9.27% (inactive) | activity change, negative = inhibition [12]: 0.956% (inactive) | max response [12, 16]: -1.59% | max response [12, 17]: 1.97% | outcome [13]: inactive

O=C(c1ccncc1)N1CCC2(CC1)CN(Cc1ccccc1)C2
Potency [2]: > 11.4 µM (inactive) | outcome [3]: inactive | Potency [4]: inactive | Potency [6]: > 46 µM (inactive) | outcome [7]: inactive | Potency [8]: inactive | Potency [10]: 6.31 µM (active) | activity change, negative = inhibition [12]: -1.45% (inactive) | max response [12, 16]: -4.26% | max response [12, 17]: -4.05% | outcome [13]: inactive

c1cnc(N2CC3(CCNCC3)C2)nc1
Potency [2]: > 11.4 µM (inactive) | outcome [3]: inactive | activity change, negative = inhibition [14]: -1.58% (inactive) | outcome [5]: inactive | Potency [6]: > 46 µM (inactive) | Potency [8]: inactive | activity change, negative = inhibition [12]: 1.55% (inactive) | max response [12, 16]: 11.6% | max response [12, 17]: 15.7% | outcome [13]: inactive

c1csc(CN2CCC3(CCNCC3)CC2)n1
Potency [2]: > 11.4 µM (inactive) | outcome [3]: inactive | Potency [4]: inactive | activity change, negative = inhibition [14]: -5.8% (inactive) | outcome [5]: inactive | Potency [6]: > 46 µM (inactive) | Potency [8]: inactive | activity change, negative = inhibition [12]: -2.74% (inactive) | max response [12, 16]: 11.7% | max response [12, 17]: 11% | outcome [13]: inactive

O=C(c1ccncc1)N1CCC[C@@]2(CCN(Cc3nccs3)C2)C1
Potency [2]: > 11.4 µM (inactive) | outcome [3]: inactive | outcome [5]: inactive | Potency [6]: > 46 µM (inactive) | outcome [7]: inactive | Potency [8]: inactive | activity change, negative = inhibition [12]: 3.49% (inactive) | max response [12, 16]: 8.75% | max response [12, 17]: 15.4% | outcome [13]: inactive

CN1CCCC2(CCN(C(=O)c3ccco3)CC2)C1
Potency [1]: > 20 µM (inactive) | Potency [2]: > 11.4 µM (inactive) | outcome [3]: inactive | outcome [5]: inactive | Potency [6]: > 46 µM (inactive) | outcome [7]: inactive | Potency [8]: inactive | activation [15]: -1.89% (inactive) | activity change, negative = inhibition [12]: -2.44% (inactive) | max response [12, 16]: -24.9% | max response [12, 17]: -25.6% | outcome [13]: inactive

CC(C)CN1CC[C@@]2(CCCN(C(=O)c3ccncc3)C2)C1
Potency [2]: > 11.4 µM (inactive) | outcome [3]: inactive | activity change, negative = inhibition [14]: -22.2% (inactive) | outcome [5]: inactive | Potency [6]: > 46 µM (inactive) | outcome [7]: inactive | Potency [8]: inactive | activity change, negative = inhibition [12]: 2.73% (inactive) | max response [12, 16]: -1.41% | max response [12, 17]: 4.49% | outcome [13]: inactive

CN1CCCC2(CCN(C(=O)c3ccncc3)CC2)C1
Potency [2]: > 11.4 µM (inactive) | outcome [3]: inactive | Potency [4]: inactive | activity change, negative = inhibition [14]: -16.6% (inactive) | outcome [5]: inactive | Potency [6]: > 46 µM (inactive) | outcome [7]: inactive | Potency [8]: inactive | activity change, negative = inhibition [12]: 2.07% (inactive) | max response [12, 16]: 15.5% | max response [12, 17]: 19.9% | outcome [13]: inactive

CC(n1cc(C[C@H](N)C(=O)O)c2ccccc21)n1cc(C[C@H](N)C(=O)O)c2ccccc21
outcome [13]: inactive

O=C(Nc1ccccc1)N1CC[C@@]2(CCCNC2)C1
Potency [2]: > 11.4 µM (inactive) | outcome [3]: inactive | activity change, negative = inhibition [14]: 19.4% (inactive) | outcome [5]: inactive | Potency [6]: > 46 µM (inactive) | outcome [7]: inactive | activity change, negative = inhibition [12]: -3.27% (inactive) | max response [12, 16]: 4.57% | max response [12, 17]: 3% | outcome [13]: inactive

O=C(c1cnccn1)N1CCC2(CC1)CN(Cc1ccncc1)C2
Potency [2]: > 11.4 µM (inactive) | outcome [3]: inactive | activity change, negative = inhibition [14]: -23.5% (inactive) | outcome [5]: inactive | Potency [6]: > 46 µM (inactive) | outcome [7]: inactive | Potency [8]: inactive | activity change, negative = inhibition [12]: 2.96% (inactive) | max response [12, 16]: -1.92% | max response [12, 17]: 3.49% | outcome [13]: inactive
